We go through 100 compounds from PubChem BioAssay AID686978 (National Center for Advancing Translational Sciences (NCATS), 2013).

Where “and” joins values, the source holds several entries; their conditions need not be identical. Equal entries are not always repeated. The whole screen tested about 420,000 compounds, of which about 64,000 (15%) were called active. Roughly 27% stayed inconclusive and do not appear here. The call rests on the fitted dose curve; in most records, active means well fitted inhibition curve with a large enough effect; inconclusive means small, poorly fitted or top-dose-only effect; inactive means flat fitted curve, though single readings scatter. These entries were drawn from the full list. A call without a number means that no potency is given here. More than one record can exist for a structure, and the calls need not agree.
Potency means the concentration at half of the fitted maximal effect.

A short description of this test: qHTS for Inhibitors of human tyrosyl-DNA phosphodiesterase 1 (TDP1): qHTS in cells in absence of CPT. Further: nearly all actives have a fitted effect of over 55% in size. The conditions noted are these: DT40 Tdp1-/- hTDP1 cells, no CPT, ATP luminescence, 48 h; activity change, negative = growth inhibition: at 46.2 µM (top of the series). In outline: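 Seeded 400 DT40-hTDP1 cells/well (vehicle DMSO, no 20 nM CPT); pinned compounds; ≥48 hr at 37 °C; CellTiter-Glo luminescence as viability measure.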
In general terms: qHTS replaces the single test concentration by a dilution series.
Turning to `CC(=O)NC1C(Oc2ccc(C)cc2)OC2COC(c3ccco3)OC2C1O` (stereo not given), the Potency result was “inactive”.

On to `CCOC(=O)[C@]12CCC=C1N(Cc1ccco1)C(=O)[C@H](CC(=O)N1CCSCC1)C2`, for which the Potency result is “inactive”.

`CC(C)(C)C(=O)N1CCC[C@@]1(CO)C(=O)O`: the Potency result was “inactive”.

Turning to `Cc1cc2c(cc1S(=O)(=O)CCC(=O)NCc1ccccc1)OCC(=O)N2`, the Potency entry is “inactive”.

For `CC(C)CCN1CCC(C)(NC(=O)c2ccccc2)C1=O` (stereo not given), the Potency entry was “inactive”.

Take `COc1ccc(-c2cc(C(=O)NCCCn3ccnc3)no2)cc1`: the Potency result is “inactive”.

For the compound `O=C(NC1CCCCC1)C1CCCN(S(=O)(=O)c2cccs2)C1` (stereo not given), the Potency result is “inactive”.

Regarding `N#Cc1ccc(-c2ccc(Cl)cc2)nc1Oc1ccc(F)cc1`, the Potency entry is “inactive”.

`CC(=O)c1cnc(SCCN2C(=O)c3ccccc3C2=O)nc1C`: the Potency entry was “inactive”.

Take `CCCC1CCC(=NNC(=S)NCCc2ccccc2)CC1` (stereo not given): the Potency is 7.31 µM (active).

Turning to `Cn1c(=O)c2c(nc(N/N=C/c3cccs3)n2Cc2ccc(Br)cc2)n(C)c1=O`, the Potency was 23.1 µM (active).

On to `COc1ccc(C2(Nc3cccc(F)c3)C(=O)c3ccccc3C2=O)cc1`, for which the Potency result was “inactive”.

Take `Cc1ccc(N2C(=O)SC(N(CC(=O)O)c3ccc(C)cc3)C2=O)cc1` (stereo not given): the Potency result is “inactive”.

Turning to `CCOc1ccc(OCc2ccc(C(=O)N(C)c3ccccc3)o2)cc1`, the Potency was 14.6 µM (active).

In the case of `O=C(O)c1ccccc1-c1ccccc1C(=O)Nc1nccs1`, the Potency entry was “inactive”.

With `O=C(NCC1CCCO1)/C(=C/c1ccc(Cl)cc1)NC(=O)c1ccccc1` (stereo not given), the Potency entry is “inactive”.

As for `O=C(CN1C(=O)NC2(CCCC2)C1=O)Nc1ccc(F)c(F)c1F`, the Potency entry was “inactive”.

For `CC(C)c1ccc(NC(=O)c2cc(S(=O)(=O)N3CCc4ccccc4C3)ccc2F)cc1`, the Potency entry was “inactive”.

As to `Cc1nn2c(=O)cc(COC(=O)CNC(=O)c3ccc(F)cc3)nc2s1`, the Potency entry is “inactive”.

Turning to `O=C(Nc1nccs1)C1CCCN1S(=O)(=O)c1cccc2cccnc12` (stereo not given), the Potency result was “inactive”.

As for `COc1ccc(NC(=O)C2CCCN(S(=O)(=O)c3c(C)[nH]c(=O)[nH]c3=O)C2)c(OC)c1` (stereo not given), the Potency result was “inactive”.

Regarding `O=C(CN1CCN(c2ncc(C(F)(F)F)cc2Cl)CC1)Nc1ccc2c(c1)OCO2`, the Potency result was “inactive”.

On to `COc1ccc(N(C(=O)c2cccnc2)S(=O)(=O)c2ccc(OC)c(OC)c2)cc1`, for which the Potency entry was “inactive”.

With `C/C(=N/NC(=S)Nc1ccccc1)c1ccc2c(c1)OCO2`, the Potency was 0.517 µM (active).

Regarding `CCN(CC(=O)Nc1ccc(OC)cc1)C(=O)c1ccc(=O)n(Cc2ccccc2)n1`, the Potency result is “inactive”.

Regarding `CC(C)CCNC(=O)C1CCC(CNc2c(N3CCC(C)CC3)c(=O)c2=O)CC1` (stereo not given), the Potency result was “inactive”.

In the case of `OCCC1CN(Cc2ccc(Oc3ncccn3)cc2)CCN1CCc1ccccc1` (stereo not given), the Potency result was “inactive”.

Consider `O=C(O)c1ccccc1NC(=O)c1ccccc1-c1ccccc1C(=O)O`, for which the Potency entry is “inactive”.

For `Cc1ccccc1C(=O)NC(=S)NC1CC1`, the Potency entry is “inactive”.

On to `CN(CCC#N)c1ccc(C=O)cc1`, for which the Potency entry was “inactive”.

As to `Nc1ccc(C(=O)NCc2ccccc2)cc1`, the Potency result was “inactive”.

Take `CN(Cc1ccccc1Cl)C(=O)C1CCC(=O)N(CCc2cccc(F)c2)C1` (stereo not given): the Potency entry is “inactive”.

As to `O=C(COC(=O)C1CC2C=CC1C2)Nc1ccccc1` (stereo not given), the Potency entry was “inactive”.

Regarding `O=C(COC(=O)c1ncc(Cl)c(Cl)c1Cl)NNC(=O)c1ccccc1`, the Potency result is “inactive”.

In the case of `CC(C)C(=O)Nc1nnc(SCC(=O)N2C(C)CCCC2C)s1` (stereo not given), the Potency result is “inactive”.

With `CNc1nc(-c2ccccc2OC)nc2ccccc12`, the Potency is 7.31 µM (active).

Turning to `O=C(Nc1cccc(C(F)(F)F)c1)c1cc(Br)cc(Br)c1O`, the Potency was 13.3 µM (active).

Consider `Cc1ccc2sc(NNC(=O)c3ccc4c(c3)OCCO4)nc2c1C`, for which the Potency entry is “inactive”.

On to `O=C(CCN1C(=O)c2ccccc2C1=O)C1=NN[C@@H]2C(=O)N(c3ccc(F)cc3)C(=O)[C@H]12`, for which the Potency entry was “inactive”.

With `Cc1ccc(NC(=S)N(Cc2ccco2)C(C)c2cccs2)cc1` (stereo not given), the Potency entry was “inactive”.

Turning to `O=C1CSC(=O)N1CCOCCN1C(=O)CSC1=O`, the Potency entry is “inactive”.

Regarding `C=CCn1c(SCc2nnc(-c3ccccc3)o2)nnc1C(O)c1ccccc1` (stereo not given), the Potency result is “inactive”.

Regarding `O=C(CSc1nnc(-c2ccccn2)n1-c1ccccc1)Nc1ccc2c(c1)OCO2`, the Potency result was “inactive”.

Regarding `CC1=CC2=NC(=O)/C(=C/c3coc4ccccc4c3=O)C(=N)N2O1`, the Potency entry was “inactive”.

Consider `Cc1cc(C(F)(F)F)nn1-c1nc(-c2ccco2)cc(C(F)(F)F)n1`, for which the Potency result is “inactive”.

As for `Cc1ccc(-c2cc(N)on2)cc1`, the Potency result is “inactive”.

`COc1ccc(-n2c(SC)nc(O)cc2=O)cc1`: the Potency entry is “inactive”.

Turning to `COc1ccc(-c2nnc(SCC(=O)Nc3ccccc3C)o2)cc1OC`, the Potency entry was “inactive”.

On to `O=C(COC(=O)c1cnc(Cl)c(Cl)c1)NCc1ccco1`, for which the Potency result is “inactive”.

Regarding `Cc1oc2c(F)c(F)c(F)c(F)c2c1S(=O)(=O)Nc1cccc(C(F)(F)F)c1`, the Potency is 20.6 µM (active).

With `COc1cccc(OC)c1C(=O)OCC(=O)/C(C#N)=C(\C)N`, the Potency entry is “inactive”.

As to `Fc1ccc(Nc2nc(SCc3ccccc3Cl)nc3ccccc23)cc1`, the Potency was 16.4 µM (active).

For the compound `COCCN(Cc1cc2cc3c(cc2nc1Cl)OCO3)C(=O)c1cccc(C)c1`, the Potency is 16.4 µM (active).

On to `COc1ccc(C2CC(=O)n3c(nc4ccccc43)S2)cc1OC` (stereo not given), for which the Potency entry was “inactive”.

In the case of `CCOc1ccccc1N(CC(=O)Nc1ccccc1C(=O)OC)S(C)(=O)=O`, the Potency result was “inactive”.

As for `COc1cc(OC)cc(-c2nnc(SCC(=O)Nc3ccc(C(=O)O)cc3)s2)c1`, the Potency result is “inactive”.

With `Cc1cccc2c1N(CCOc1ccccc1)C(=O)C2=O`, the Potency is 1.3 µM (active).

As to `CC(C)n1c(=O)[nH]c2cc(C(=O)Nc3ccccc3)ccc21`, the Potency result is “inactive”.

On to `CC1=C(C(=O)N2CCOCC2)CC(CC(=O)NCc2cccc3ccccc23)C(=O)N1CCC1=CCCCC1` (stereo not given), for which the Potency entry is “inactive”.

Consider `Cc1cccc2c(=O)n3c(nc12)CCCCC3`, for which the Potency entry was “inactive”.

Regarding `COc1ccc(/C=C2\SC(=S)N(CCC(=O)Nc3ccccn3)C2=O)cc1OC`, the Potency result was “inactive”.

For `CNC(=O)c1ccsc1NC(=O)c1ccc(S(=O)(=O)N2CCc3ccccc32)cc1`, the Potency is 18.4 µM (active).

As to `CCOC(=O)c1ccc(NC(=O)CCn2c(=O)oc3ccccc32)cc1`, the Potency result is “inactive”.

For `COc1ccccc1OCCCC(=O)Nc1ccc2c(c1)OCCO2`, the Potency result is “inactive”.

In the case of `Cc1cc(C)cc(NC(=O)CSCc2cnn(-c3ccccc3)c2-n2cccc2)c1`, the Potency was 10.3 µM (active).

Consider `CCc1nnc(NC(=O)c2cc(S(=O)(=O)N3CCN(CC)CC3)ccc2Cl)s1`, for which the Potency entry was “inactive”.

With `COC(=O)c1ccc(S(=O)(=O)N2CCC(c3nc4ccccc4o3)CC2)cc1`, the Potency entry is “inactive”.

Regarding `Oc1ccc(N2CCN(C(=S)NCc3ccccc3)CC2)cc1`, the Potency is 13 µM (active).

In the case of `Cc1nn2c(=O)cc(COC(=O)c3cccc(NC(=O)COc4ccccc4Cl)c3)nc2s1`, the Potency entry is “inactive”.

With `COc1ccc(C2C(=O)N(C3CCCCC3)CC(=O)N2Cc2ccccc2Cl)cc1OC` (stereo not given), the Potency result is “inactive”.

In the case of `CN(CCO)C(=O)c1nc[nH]c1C(=O)N(C)Cc1ccccc1`, the Potency result was “inactive”.

In the case of `CCc1noc(C)c1C(=O)N1CCCC(N2CCN(c3ccc(F)cc3)CC2)C1` (stereo not given), the Potency result was “inactive”.

Consider `CC(=O)c1sc(NC(=O)c2ccc(C)cc2)nc1C`, for which the Potency result was “inactive”.

Take `Cc1ccc(S(=O)(=O)N2CCC3(CC2)OCCO3)c(C)c1`: the Potency entry was “inactive”.

Take `COc1ccc(CCOC2OC(CO)C(OC(=O)/C=C/c3ccc(O)c(OC)c3)C(O[C@H]3O[C@@H](C)[C@H](O)[C@@H](O)[C@H]3O)C2O)cc1O` (stereo not given in full): the Potency result was “inactive”.

For `CCOC(=O)CSc1nc2c(c(=O)n(C)c(=O)n2C)n1Cc1ccccc1F`, the Potency result was “inactive”.

For the compound `CC(C)c1cc(C(=O)N(C)C2CCCN(Cc3ccccc3F)C2)n(C)n1` (stereo not given), the Potency was 25.9 µM (active).

Consider `Cc1[nH]n(-c2ccc([N+](=O)[O-])cc2)c(=O)c1C=NCCN1CCN(C(=O)c2ccccc2F)CC1`, for which the Potency was 14.6 µM (active).

In the case of `O=C(C[C@H]1C(=O)N(c2ccc(F)c(F)c2)C[C@@H]1Cc1ccccc1)Nc1ccccc1`, the Potency result was “inactive and 15.8 µM (active)”.

In the case of `COc1ccc(/C=C/c2nnc(NC(=O)C(C)C)s2)cc1`, the Potency entry is “inactive”.

For the compound `CCOC(=O)C1CCN(c2ncnc3c2c(-c2ccccc2)cn3-c2cccc(C)c2)CC1`, the Potency is 23.1 µM (active).

Regarding `CCCCn1c(=S)[nH]c2ncccc2c1=O`, the Potency result is “inactive”.

Consider `O=C(Nc1ccccc1)c1ccccc1OCc1ccccc1`, for which the Potency entry was “inactive”.

Take `CCS(=O)(=O)N1CCN(C(=O)c2cccs2)CC1`: the Potency entry is “inactive”.

As to `C=CCc1ccc(OCC(O)CN2CCN(Cc3ccccc3)CC2)c(OC)c1` (stereo not given), the Potency entry is “inactive”.

For `COc1ncc2nc(-c3ccc(Cl)cc3)c(=O)n(C)c2n1`, the Potency result was “inactive”.

As to `COc1cc2nc(NCC(C)c3ccccc3)n3nc(-c4ccccc4)nc3c2cc1OC` (stereo not given), the Potency was 13 µM (active).

`O=C(O)CC1(CC(=O)Nc2cccc(C(F)(F)F)c2)CCCC1`: the Potency result was “inactive”.

Take `Cc1cccc(C(=O)Nc2ccc(CC(=O)O)cc2)c1`: the Potency entry is “inactive”.

On to `COc1cc(/C=C2\C(=N)N3N=C(CC(=O)N4CCOCC4)SC3=NC2=O)cc(OC)c1OC`, for which the Potency result was “inactive”.

For `NC(=O)N/N=C\c1cccs1`, the Potency result is “inactive”.

For `COc1ccc(Cn2c(=O)oc3ccccc32)cc1`, the Potency result was “inactive”.

For `Cc1ccc2c(c1)nnc1nnc(SCC(=O)O)n12`, the Potency entry was “inactive”.

As to `COCCn1c(CN2CCC(Cc3ccccc3)CC2)nc2c1c(=O)n(C)c(=O)n2C`, the Potency was 7.31 µM (active).

For the compound `CC1=CC=CN2C1=NC(=O)CC2(C)C(=O)N(CC(=O)NC1CCCC1)c1ccccc1C` (stereo not given), the Potency entry is “inactive”.

On to `Oc1[nH]c2ccc(Br)cc2c1N=Nc1nn[nH]n1`, for which the Potency result is “inactive”.

As to `COc1ccccc1OCCOc1ccc(/C=C2\C(=N)N3N=C(C)SC3=NC2=O)cc1`, the Potency entry was “inactive”.

On to `CN(CC(=O)Nc1cccc(F)c1)C(=O)C1CSC2(C)CCC(=O)N12` (stereo not given), for which the Potency result was “inactive”.

With `Cc1ccc(Cn2c(C)c3cnn(CC(=O)NCc4ccccc4)c(=O)c3c2C)cc1`, the Potency was 2.91 µM (active).

Take `CCOc1cc(NC(=S)NCc2ccco2)c(OCC)cc1NC(=O)c1ccco1`: the Potency result was “inactive”.
